Experimental data from publication PMC7862700, “An all-to-all approach to the identification of sequence-specific readers for epigenetic DNA modifications on cytosine”.

Columns and labels:
Assay in all cases: DAPPL (digital affinity profiling via proximity ligation, sequencing); 10 mM Tris-HCl pH 7.5, 50 mM NaCl, 1 mM DTT, 4% glycerol, room temperature, 30 min; GST-TFs on glutathione beads, 16-mer random dsDNA library, 0.1% formaldehyde crosslink after washing; high values mean tight binding
[1] = molecular target: T1, FLI1 (Homo sapiens, UniProt Q01543 1-452); details: protein: recombinant; tags: N-terminal GST; dsDNA, one strand shown
T1 sequence: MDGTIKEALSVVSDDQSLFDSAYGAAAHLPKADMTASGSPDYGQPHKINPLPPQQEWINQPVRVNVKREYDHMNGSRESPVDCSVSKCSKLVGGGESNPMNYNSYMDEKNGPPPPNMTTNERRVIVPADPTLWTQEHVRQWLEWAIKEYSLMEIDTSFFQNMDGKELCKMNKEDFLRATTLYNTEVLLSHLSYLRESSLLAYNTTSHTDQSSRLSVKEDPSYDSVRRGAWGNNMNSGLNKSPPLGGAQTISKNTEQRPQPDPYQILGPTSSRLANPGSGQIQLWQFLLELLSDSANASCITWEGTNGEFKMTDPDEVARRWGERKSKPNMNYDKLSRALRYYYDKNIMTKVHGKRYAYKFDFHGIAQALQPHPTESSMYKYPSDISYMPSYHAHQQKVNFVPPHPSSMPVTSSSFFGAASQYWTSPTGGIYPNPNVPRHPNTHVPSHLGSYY
In short: (§1)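 Pools were built from human transcription factors expressed in yeast as GST fusions, captured on glutathione beads and DNA-barcoded, along with a tag-only sample. Incubation with 200 nmole of a 16-mer random double-stranded DNA library lasted 30 min at room temperature in Tris/NaCl/DTT/glycerol buffer, and was followed by washing, 0.1% formaldehyde crosslinking, proximity ligation, PCR amplification and Illumina NextSeq500 sequencing. Binding signal is the quotient of each hexamer's read frequency for a factor and its frequency for the tag-only sample.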

[2] = molecular target: T2, ELK1 (Homo sapiens, UniProt P19419 1-428); details: protein: recombinant; tags: N-terminal GST; dsDNA, one strand shown
T2 sequence: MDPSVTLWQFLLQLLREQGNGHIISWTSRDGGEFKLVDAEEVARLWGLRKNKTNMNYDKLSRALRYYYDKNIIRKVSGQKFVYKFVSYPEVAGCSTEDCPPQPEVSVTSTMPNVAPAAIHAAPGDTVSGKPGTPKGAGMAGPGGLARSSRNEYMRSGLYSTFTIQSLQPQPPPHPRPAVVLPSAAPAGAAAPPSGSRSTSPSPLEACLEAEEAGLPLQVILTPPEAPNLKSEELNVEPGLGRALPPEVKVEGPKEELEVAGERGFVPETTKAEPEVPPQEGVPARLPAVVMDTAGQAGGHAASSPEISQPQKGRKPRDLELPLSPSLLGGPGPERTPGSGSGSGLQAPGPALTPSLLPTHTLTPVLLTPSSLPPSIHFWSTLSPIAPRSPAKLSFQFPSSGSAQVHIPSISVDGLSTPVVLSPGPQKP
In short: as §1

[3] = molecular target: T3, GABPA (Homo sapiens, UniProt Q06546 1-454); details: protein: recombinant; tags: N-terminal GST; dsDNA, one strand shown
T3 sequence: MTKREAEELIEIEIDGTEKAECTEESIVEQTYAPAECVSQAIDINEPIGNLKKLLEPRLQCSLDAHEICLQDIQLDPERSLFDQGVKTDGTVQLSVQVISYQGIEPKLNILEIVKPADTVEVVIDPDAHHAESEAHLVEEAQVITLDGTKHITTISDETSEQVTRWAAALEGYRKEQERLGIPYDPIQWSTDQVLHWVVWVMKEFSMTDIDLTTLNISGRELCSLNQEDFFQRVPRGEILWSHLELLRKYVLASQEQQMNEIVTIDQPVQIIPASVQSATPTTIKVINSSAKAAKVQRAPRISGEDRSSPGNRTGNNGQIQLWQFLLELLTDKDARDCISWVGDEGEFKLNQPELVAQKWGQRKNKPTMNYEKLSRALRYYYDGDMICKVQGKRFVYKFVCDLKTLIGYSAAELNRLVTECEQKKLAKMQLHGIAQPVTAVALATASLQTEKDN
In short: as §1

[4] = molecular target: T4, ERG (Homo sapiens, UniProt P11308 1-479); details: protein: recombinant; tags: N-terminal GST; dsDNA, one strand shown
T4 sequence: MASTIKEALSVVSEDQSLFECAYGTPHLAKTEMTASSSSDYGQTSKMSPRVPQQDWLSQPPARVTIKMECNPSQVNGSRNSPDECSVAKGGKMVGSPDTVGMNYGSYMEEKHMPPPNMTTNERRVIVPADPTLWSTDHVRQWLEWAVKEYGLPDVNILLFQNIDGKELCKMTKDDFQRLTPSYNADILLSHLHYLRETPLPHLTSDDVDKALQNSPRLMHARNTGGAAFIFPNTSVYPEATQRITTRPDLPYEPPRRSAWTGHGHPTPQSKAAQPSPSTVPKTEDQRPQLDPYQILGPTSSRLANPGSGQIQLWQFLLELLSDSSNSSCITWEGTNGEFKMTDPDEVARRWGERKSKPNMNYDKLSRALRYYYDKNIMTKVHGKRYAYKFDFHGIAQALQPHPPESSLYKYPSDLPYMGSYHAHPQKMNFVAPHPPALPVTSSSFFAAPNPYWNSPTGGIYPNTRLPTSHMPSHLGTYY
In short: as §1

[5] = molecular target: ELF1 (Homo sapiens, UniProt P32519 1-619); details: protein: recombinant; tags: N-terminal GST; dsDNA, one strand shown
Sequence of ELF1 (P32519 whole entry): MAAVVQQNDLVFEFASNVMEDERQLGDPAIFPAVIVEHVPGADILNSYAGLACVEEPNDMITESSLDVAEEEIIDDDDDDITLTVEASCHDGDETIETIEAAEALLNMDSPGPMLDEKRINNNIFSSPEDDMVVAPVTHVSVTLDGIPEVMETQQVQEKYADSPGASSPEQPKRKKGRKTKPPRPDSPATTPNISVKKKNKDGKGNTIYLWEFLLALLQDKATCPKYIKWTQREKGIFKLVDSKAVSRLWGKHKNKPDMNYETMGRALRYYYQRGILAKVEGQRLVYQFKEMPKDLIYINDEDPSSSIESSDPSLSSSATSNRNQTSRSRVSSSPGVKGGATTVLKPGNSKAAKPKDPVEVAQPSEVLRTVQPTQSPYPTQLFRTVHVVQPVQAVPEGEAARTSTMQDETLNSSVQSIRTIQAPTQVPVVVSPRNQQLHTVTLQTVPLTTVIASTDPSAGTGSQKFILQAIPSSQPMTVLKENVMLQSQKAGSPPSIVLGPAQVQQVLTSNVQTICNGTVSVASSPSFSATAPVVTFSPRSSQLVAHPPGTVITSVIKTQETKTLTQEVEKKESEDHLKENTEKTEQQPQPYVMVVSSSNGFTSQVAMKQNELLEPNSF
In short: as §1

[6] = molecular target: T5, EHF (Homo sapiens, UniProt Q9NZC4 1-300); details: protein: recombinant; tags: N-terminal GST; dsDNA, one strand shown
T5 sequence: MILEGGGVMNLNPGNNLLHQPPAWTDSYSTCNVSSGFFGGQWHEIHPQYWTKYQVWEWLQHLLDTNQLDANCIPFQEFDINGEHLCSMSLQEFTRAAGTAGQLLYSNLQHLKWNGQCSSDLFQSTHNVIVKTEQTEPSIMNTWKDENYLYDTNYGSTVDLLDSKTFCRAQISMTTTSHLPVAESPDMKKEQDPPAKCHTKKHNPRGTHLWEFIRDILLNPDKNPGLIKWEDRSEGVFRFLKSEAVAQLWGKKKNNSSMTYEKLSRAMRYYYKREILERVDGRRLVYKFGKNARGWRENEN
In short: as §1

[7] = molecular target: SPI1 (Homo sapiens, UniProt P17947 1-270); details: protein: recombinant; tags: N-terminal GST; dsDNA, one strand shown
In short: as §1

[8] = molecular target: SPIB (Homo sapiens, UniProt Q01892 1-262); details: protein: recombinant; tags: N-terminal GST; dsDNA, one strand shown
Sequence of SPIB (Q01892 whole entry): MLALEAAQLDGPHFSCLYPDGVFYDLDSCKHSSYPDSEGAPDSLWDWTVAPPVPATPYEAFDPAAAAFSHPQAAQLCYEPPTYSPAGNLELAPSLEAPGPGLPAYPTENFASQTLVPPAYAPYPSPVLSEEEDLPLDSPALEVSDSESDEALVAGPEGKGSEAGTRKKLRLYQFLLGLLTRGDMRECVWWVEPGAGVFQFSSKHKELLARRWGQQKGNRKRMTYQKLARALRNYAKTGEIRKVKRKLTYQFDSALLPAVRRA
In short: as §1

[9] = molecular target: T6, ELK3 (Homo sapiens, UniProt P41970 1-407); details: protein: recombinant; tags: N-terminal GST; dsDNA, one strand shown
T6 sequence: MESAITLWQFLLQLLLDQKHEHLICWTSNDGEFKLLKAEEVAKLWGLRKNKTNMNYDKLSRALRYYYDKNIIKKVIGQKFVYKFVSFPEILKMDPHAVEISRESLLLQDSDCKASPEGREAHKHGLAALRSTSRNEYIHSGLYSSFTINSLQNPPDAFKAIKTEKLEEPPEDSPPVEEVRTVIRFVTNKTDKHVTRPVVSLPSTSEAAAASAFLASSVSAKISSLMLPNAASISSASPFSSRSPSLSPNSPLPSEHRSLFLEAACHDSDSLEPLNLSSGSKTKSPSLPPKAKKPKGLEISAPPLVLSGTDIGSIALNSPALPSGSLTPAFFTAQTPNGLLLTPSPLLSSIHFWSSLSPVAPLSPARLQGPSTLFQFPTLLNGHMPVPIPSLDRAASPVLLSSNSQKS
In short: as §1

[10] = molecular target: T7, FEV (Homo sapiens, UniProt Q99581 1-238); details: protein: recombinant; tags: N-terminal GST; dsDNA, one strand shown
T7 sequence: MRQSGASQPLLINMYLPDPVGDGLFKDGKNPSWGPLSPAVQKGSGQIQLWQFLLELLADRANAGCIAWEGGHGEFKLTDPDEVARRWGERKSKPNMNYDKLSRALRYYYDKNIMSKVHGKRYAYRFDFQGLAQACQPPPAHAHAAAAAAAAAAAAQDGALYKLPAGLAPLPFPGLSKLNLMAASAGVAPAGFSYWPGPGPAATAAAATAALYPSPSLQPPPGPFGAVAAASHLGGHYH
In short: as §1

[11] = molecular target: ETV5 (Homo sapiens, UniProt P41161 1-510); details: protein: recombinant; tags: N-terminal GST; dsDNA, one strand shown
Sequence of ETV5 (P41161 whole entry): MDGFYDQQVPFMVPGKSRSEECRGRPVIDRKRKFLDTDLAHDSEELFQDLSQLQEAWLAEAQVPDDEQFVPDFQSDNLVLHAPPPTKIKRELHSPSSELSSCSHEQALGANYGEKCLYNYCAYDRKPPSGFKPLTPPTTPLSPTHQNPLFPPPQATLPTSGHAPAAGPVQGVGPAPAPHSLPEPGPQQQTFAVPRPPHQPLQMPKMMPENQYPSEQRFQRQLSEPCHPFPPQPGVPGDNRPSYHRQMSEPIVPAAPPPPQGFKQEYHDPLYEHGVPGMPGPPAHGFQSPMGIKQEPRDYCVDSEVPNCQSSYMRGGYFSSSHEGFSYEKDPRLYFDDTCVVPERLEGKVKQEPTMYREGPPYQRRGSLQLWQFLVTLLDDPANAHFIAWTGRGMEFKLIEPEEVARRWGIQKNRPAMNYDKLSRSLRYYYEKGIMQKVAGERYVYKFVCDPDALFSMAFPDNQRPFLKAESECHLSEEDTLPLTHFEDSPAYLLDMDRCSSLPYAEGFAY
In short: as §1

[12] = molecular target: HSF1 (Homo sapiens, UniProt Q00613 1-529); details: protein: recombinant; tags: N-terminal GST; chain copies: 3; dsDNA, one strand shown
Sequence of HSF1 (Q00613 whole entry): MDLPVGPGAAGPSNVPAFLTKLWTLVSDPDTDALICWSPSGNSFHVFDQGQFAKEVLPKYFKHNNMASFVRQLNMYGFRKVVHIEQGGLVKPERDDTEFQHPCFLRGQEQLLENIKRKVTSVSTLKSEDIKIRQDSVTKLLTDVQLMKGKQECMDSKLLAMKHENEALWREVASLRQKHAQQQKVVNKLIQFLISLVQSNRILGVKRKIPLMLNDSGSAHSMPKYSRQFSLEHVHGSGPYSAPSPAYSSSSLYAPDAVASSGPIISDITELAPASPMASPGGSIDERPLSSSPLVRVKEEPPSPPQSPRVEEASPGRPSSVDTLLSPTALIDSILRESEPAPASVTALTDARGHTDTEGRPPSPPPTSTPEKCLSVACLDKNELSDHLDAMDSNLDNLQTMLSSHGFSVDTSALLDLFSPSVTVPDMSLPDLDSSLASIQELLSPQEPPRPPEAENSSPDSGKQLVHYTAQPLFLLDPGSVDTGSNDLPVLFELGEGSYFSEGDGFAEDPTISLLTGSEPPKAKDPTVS
In short: as §1

[13] = molecular target: T8, SPIC (Homo sapiens, UniProt Q8N5J4 1-248); details: protein: recombinant; tags: N-terminal GST; dsDNA, one strand shown
T8 sequence: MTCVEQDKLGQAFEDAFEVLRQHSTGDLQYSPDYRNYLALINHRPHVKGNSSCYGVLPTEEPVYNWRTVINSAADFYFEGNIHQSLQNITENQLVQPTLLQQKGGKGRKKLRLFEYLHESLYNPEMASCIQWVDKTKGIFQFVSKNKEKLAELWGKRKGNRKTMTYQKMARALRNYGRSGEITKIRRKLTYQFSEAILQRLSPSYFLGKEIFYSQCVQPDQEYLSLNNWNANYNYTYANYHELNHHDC
In short: as §1

[14] = molecular target: ELF4 (Homo sapiens, UniProt Q99607 1-663); details: protein: recombinant; tags: N-terminal GST; dsDNA, one strand shown
Sequence of ELF4 (Q99607 whole entry): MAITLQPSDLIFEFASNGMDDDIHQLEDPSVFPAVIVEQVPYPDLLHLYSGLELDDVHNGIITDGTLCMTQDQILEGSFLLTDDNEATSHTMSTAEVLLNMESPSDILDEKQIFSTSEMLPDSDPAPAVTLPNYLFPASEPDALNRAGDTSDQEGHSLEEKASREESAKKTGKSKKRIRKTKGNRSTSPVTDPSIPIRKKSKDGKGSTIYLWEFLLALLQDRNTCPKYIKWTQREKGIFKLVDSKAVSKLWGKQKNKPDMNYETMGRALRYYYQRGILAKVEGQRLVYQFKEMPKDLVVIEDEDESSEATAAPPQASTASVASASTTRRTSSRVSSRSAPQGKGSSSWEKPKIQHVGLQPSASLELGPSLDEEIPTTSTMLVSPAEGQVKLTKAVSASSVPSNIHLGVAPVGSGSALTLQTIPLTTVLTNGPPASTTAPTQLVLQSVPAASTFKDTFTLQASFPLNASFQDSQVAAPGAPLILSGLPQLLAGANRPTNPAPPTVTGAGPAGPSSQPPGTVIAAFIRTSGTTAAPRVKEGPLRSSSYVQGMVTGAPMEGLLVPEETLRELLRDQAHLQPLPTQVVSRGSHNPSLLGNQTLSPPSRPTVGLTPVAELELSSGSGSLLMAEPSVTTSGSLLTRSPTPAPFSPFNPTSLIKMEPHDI
In short: as §1

[15] = molecular target: T9, ELK4 (Homo sapiens, UniProt P28324-2 1-405); details: protein: recombinant; tags: N-terminal GST; dsDNA, one strand shown
T9 sequence: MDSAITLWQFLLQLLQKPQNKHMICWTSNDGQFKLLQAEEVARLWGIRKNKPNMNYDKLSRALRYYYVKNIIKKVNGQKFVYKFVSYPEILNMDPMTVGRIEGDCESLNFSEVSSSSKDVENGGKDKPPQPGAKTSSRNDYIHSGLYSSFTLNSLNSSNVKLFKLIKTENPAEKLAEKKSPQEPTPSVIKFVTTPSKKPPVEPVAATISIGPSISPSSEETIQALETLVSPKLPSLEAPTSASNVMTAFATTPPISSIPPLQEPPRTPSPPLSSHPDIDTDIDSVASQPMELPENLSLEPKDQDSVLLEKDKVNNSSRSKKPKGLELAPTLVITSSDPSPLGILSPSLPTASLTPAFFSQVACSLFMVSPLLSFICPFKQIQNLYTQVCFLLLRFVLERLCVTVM
In short: as §1

[16] = molecular target: T10, ETV2 (Homo sapiens, UniProt O00321 1-342); details: protein: recombinant; tags: N-terminal GST; dsDNA, one strand shown
T10 sequence: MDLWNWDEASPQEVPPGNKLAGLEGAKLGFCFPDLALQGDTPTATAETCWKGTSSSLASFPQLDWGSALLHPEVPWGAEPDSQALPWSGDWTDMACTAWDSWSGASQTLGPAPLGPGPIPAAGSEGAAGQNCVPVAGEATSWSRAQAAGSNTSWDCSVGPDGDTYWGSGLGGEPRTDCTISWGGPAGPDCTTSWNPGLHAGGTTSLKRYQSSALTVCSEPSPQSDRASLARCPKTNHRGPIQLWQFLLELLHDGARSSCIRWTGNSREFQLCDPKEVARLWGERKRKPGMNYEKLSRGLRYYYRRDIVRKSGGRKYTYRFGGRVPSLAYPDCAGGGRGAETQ
In short: as §1

[17] = molecular target: T11, ELF3 (Homo sapiens, UniProt P78545 1-371); details: protein: recombinant; tags: N-terminal GST; dsDNA, one strand shown
T11 sequence: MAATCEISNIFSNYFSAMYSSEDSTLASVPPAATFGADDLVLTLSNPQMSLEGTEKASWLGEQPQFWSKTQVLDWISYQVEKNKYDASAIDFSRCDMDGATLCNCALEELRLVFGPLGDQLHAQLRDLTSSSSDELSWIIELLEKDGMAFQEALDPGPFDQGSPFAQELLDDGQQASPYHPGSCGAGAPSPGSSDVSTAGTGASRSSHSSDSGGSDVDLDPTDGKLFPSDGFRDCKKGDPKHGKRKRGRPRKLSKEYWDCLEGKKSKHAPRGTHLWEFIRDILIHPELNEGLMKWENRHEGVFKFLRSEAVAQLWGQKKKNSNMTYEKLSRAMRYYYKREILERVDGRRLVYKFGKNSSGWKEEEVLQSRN
In short: as §1

[18] = molecular target: CRX (Homo sapiens, UniProt O43186 1-299); details: protein: recombinant; tags: N-terminal GST; dsDNA, one strand shown
Sequence of CRX (O43186 whole entry): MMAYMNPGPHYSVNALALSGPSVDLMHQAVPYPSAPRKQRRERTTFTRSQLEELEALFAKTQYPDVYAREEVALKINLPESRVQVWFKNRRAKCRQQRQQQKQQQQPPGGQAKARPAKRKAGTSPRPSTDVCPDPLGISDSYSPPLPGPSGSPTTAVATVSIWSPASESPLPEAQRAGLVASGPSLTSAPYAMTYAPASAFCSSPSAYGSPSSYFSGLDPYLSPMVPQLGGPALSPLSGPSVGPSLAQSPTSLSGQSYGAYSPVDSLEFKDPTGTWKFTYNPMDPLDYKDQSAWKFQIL
In short: as §1

[19] = molecular target: ETV1 (Homo sapiens, UniProt P50549 1-477); details: protein: recombinant; tags: N-terminal GST; dsDNA, one strand shown
Sequence of ETV1 (P50549 whole entry): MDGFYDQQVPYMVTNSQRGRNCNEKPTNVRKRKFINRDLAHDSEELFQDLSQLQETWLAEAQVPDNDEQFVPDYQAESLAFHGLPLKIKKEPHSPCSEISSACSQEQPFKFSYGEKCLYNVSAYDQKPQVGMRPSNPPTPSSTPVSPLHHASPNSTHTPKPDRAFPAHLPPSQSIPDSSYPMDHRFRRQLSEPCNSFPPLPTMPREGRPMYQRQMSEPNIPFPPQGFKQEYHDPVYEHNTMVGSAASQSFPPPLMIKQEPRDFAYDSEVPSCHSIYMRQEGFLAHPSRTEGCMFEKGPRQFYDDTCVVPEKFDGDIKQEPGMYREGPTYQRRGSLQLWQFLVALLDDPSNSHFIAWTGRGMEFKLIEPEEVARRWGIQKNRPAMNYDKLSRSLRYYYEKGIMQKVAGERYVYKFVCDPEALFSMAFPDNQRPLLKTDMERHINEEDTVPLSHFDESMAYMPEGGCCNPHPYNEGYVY
In short: as §1

TCGCTT
binding signal [1]: 1.22 fold enrichment (6-mer frequency, TF over GST control) | binding signal [2]: 1.3 fold enrichment (6-mer frequency, TF over GST control) | binding signal [3]: 1.23 fold enrichment (6-mer frequency, TF over GST control) | binding signal [4]: 1.18 fold enrichment (6-mer frequency, TF over GST control) | binding signal [5]: 1.19 fold enrichment (6-mer frequency, TF over GST control) | binding signal [6]: 1.2 fold enrichment (6-mer frequency, TF over GST control) | binding signal [7]: 1.08 fold enrichment (6-mer frequency, TF over GST control) | binding signal [8]: 1.38 fold enrichment (6-mer frequency, TF over GST control) | binding signal [9]: 1.18 fold enrichment (6-mer frequency, TF over GST control) | binding signal [10]: 1.2 fold enrichment (6-mer frequency, TF over GST control) | binding signal [11]: 1.38 fold enrichment (6-mer frequency, TF over GST control) | binding signal [12]: 1.11 fold enrichment (6-mer frequency, TF over GST control) | binding signal [13]: 1.08 fold enrichment (6-mer frequency, TF over GST control) | binding signal [14]: 1.24 fold enrichment (6-mer frequency, TF over GST control) | binding signal [15]: 1.21 fold enrichment (6-mer frequency, TF over GST control) | binding signal [16]: 1.05 fold enrichment (6-mer frequency, TF over GST control) | binding signal [17]: 1.18 fold enrichment (6-mer frequency, TF over GST control) | binding signal [18]: 1.15 fold enrichment (6-mer frequency, TF over GST control) | binding signal [19]: 1.24 fold enrichment (6-mer frequency, TF over GST control)
